These compounds were tested against Glucose transporter (Leishmania mexicana) (UniProt O61059) (assay: ST_JUDE_LEISH: Cytotoxicity at 2uM final concentration against transgenic Leishmania Mexicana promastigotes LmGT2 that are glucose transport deficient and complemented with the L. Mexicana glucose transporter 2. Activity is measured by DNA content using SYBR green in vitro).
Format: functional

Compared with `CS(=O)(=O)CCCNCc1ccc(-c2cc3c(Nc4ccc(OCc5ccccc5)cc4)ncnc3cn2)o1`, `NC(=O)c1cccc(Nc2nccc(Nc3ccc4[nH]c(-c5ccccc5)cc4c3)n2)c1` is lower in inhibition: 2.01% for the first, 1.6% for the second.

First: O=S(=O)(Nc1cccc(CCN2CCC(N3CCCCC3)CC2)c1)c1ccc(-c2ccccc2)cc1
Second: COc1ccc(NC(=O)Nc2ccc(-c3ccccc3)cc2)cc1Cn1nc(Cl)c(N2CCCNCC2)cc1=O
The inhibition of the first is higher: 3.57% for the first, 0.02% for the second.

Compared with `CC1CN(Cc2cccc(-c3ccc(-c4nc5ccccc5[nH]4)cc3)c2)CC(C)O1` (stereo not given), `FC(F)(F)c1ccc2[nH]c(-c3cccc(-c4ccc(CNCCc5ccncc5)cc4)c3)nc2c1` is lower in inhibition: 2.3% for the first, -0.21% for the second.

Compared with `CCC[C@@H]([C@@H](CC(C)C)C(=O)N[C@@H](CCCCNC(=O)OCc1ccccc1)C(=O)Nc1ncccn1)N(O)C=O`, `NC1=NC(c2ccccc2)N(OCc2ccccc2)C(N)=N1` (stereo not given) is lower in inhibition: 17.1% for the first, 0.06% for the second.

Compared with `O=C1COc2ccc(CNC3CCC(O)(CCc4ccnc5cc6c(cc45)OCCO6)CC3)nc2N1` (stereo not given), `CN1CCN(CC2(Nc3nccc(NCCc4cn(C)c5ccccc45)n3)CCCCC2)CC1` is lower in inhibition: 2.8% for the first, -1.09% for the second.

Compared with `O=C(N[C@H]1CCCC[C@H]1C(=O)O)c1ccccc1`, `COc1cc2nc(N3CCC(CNC(=O)c4cc5ccccc5s4)CC3)nc(N)c2cc1OC` is higher in inhibition: 0.81% for the first, 10.4% for the second.

First: CCN(CC)c1ccc(C(=O)Cn2ccc(=N)cc2)cc1
Second: CC(=O)/N=C1\N=C(NC(C)=O)NC(C)(C)N1OCCCOc1ccc(Cl)c(Cl)c1
The inhibition of the first is lower: 0.82% for the first, 1.47% for the second.

Compound `COc1cc(Nc2nccc(Nc3ccc4c(C)n[nH]c4c3)n2)cc2ccccc12` has an inhibition of -0.29%.

From ChEMBL document CHEMBL3433997, “St. Jude Leishmania screening dataset” (2016)
